Hits are enriched below; roughly 8% of the tested compounds scored in any of these assays.
SW480 rerep – inducers of DNA re-replication in SW480 colon cancer cells; SW480 DNA re-replication, Hoechst DNA content imaging, 48 h; Potency, µM (series often up to 46.1 µM), without a hit: top-dose re-replication activation, usual class: activators; actives 1.8% (n = 340,000); further: % of control where 0% means no effect; nearly all actives have a fitted effect of over 55% in size
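Compounds, transferred as 23 nL by pin tool, were incubated with cells for 48 hr; DNA content per nucleus was then quantified by Hoechst staining and fluorescence plate imaging.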
MCF10A rereplic – inducers of DNA re-replication in MCF 10A breast cells | MCF 10A DNA re-replication, Hoechst nuclear intensity, 48 h | Potency, µM (titrated, usually from 46.1 µM), inactives show at the highest dose activity, positive = re-replication, hits mostly activators | actives 2.9% (n = 350,000) | AID 624296; further: % of control where 0% means no effect; nearly all actives have a fitted effect of over 50% in size
KB-V1 cytotox – kills drug-selected multidrug resistant KB-V1 cells | AID 1347076 | actives 3.4% (n = 400,000) | KB-V1 MDR cells viability, CellTiter-Glo, 72 h | Potency, µM (series often up to 46.1 µM), actives largely listed as cytotoxic; further: on the % scale 0 is the no-effect control and ±100 the full control effect; nearly all actives have a fitted effect of over 60% in size
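Drug-selected KB-V1 cells, grown in DMEM lacking phenol red with 10% FBS, receive compound titrations; after three days at 37 degrees C, surviving cell ATP is quantified by CellTiter-Glo luminescence and responses normalized and curve-fitted.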
KB-3-1 tox – kills parental KB-3-1 adenocarcinoma cells | KB-3-1 viability, CellTiter-Glo ATP luminescence, 72 h | Potency, µM (top dose mostly 46.1 µM), actives largely listed as cytotoxic | actives 1.4% (n = 400,000) | AID 1347075; further: on the % scale 0 is the no-effect control and ±100 the full control effect; nearly all actives have a fitted effect of over 60% in size
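Cytotoxicity in the drug-sensitive parental line KB-3-1 was scored as loss of CellTiter-Glo luminescence following 72 h incubation with compound. Values come from curve fitting of normalized concentration-response data.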
HT1080 IDH1KD tx – toxicity to HT-1080 IDH1 knockdown cells (counter line); HT-1080 IDH1 knockdown viability, ATP luminescence, 48 h; Potency, µM (top dose mostly 46.1 µM), for the others: top-dose activity, negative = toxicity, hits mostly cytotoxic; actives 2% (n = 360,000);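 further: 0% = DMSO wells and -100% = cell-free medium wells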
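Cytotoxicity counter-line: IDH1KD HT-1080, 48 h, CellTiter-Glo. Curves classed by r2, magnitude and activity.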
HT1080NT lethal – kills 2HG-producing HT-1080-NT fibrosarcoma cells; HT-1080-NT fibrosarcoma viability, CellTiter-Glo ATP luminescence, 48 h; Potency, µM (highest dose often 46.1 µM), for the others: top-dose activity, negative = less viability, hits mostly cytotoxic; actives 1.6% (n = 360,000); AID 686970;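 further: NT is the 2HG producing partner of a matched IDH1 knockdown line; 0% = DMSO-treated cells and -100% = media-only wells without cells; nearly all actives have a fitted effect of over 55% in size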
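A 48-hour cytotoxicity screen used HT-1080-NT cells plated 2 hours before compound delivery. ATP-based CellTiter-Glo luminescence measured viability, normalized to DMSO and no-cell controls.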
The depositor's hits bear a star; i = inactive; ? = inconclusive; . = not tested or not shown; [ ] = dose if it differs, or a comment. The call rests on the fitted dose curve; in most records, active means well fitted curve in the direction sought with a large enough effect; inconclusive means small, poorly fitted or top-dose-only effect, or another doubt; inactive means no such curve, though single readings can be large; an effect the other way counts as inactive or inconclusive. Potency means the concentration at half of the fitted maximal effect.

SMILES	SW480 rerep	MCF10A rereplic	KB-V1 cytotox	KB-3-1 tox	HT1080 IDH1KD tx	HT1080NT lethal
CCc1nc(NCc2ccc3c(c2)OCO3)c2oc3ccccc3c2n1	3%	?	16µM*	?	-12%	-7%
CC(C)Cc1nc2oc3c(Cl)ncnc3c2c2c1CCCC2	9%	29µM*	i	i	22%	8%
Cc1ccc(NC(=O)C(=O)NCC(c2cccnc2)N2CCN(c3ccccc3F)CC2)cc1Cl (stereo not given)	.	.	i	i	.	.
Cc1cc(S(=O)(=O)Nc2ccc(-c3ccc(N4CCCCCC4)nn3)cc2)c(C)cc1Cl	.	.	?	i	.	.
CC(=O)c1c(C)[nH]c(C(=O)CSc2nnc(-c3cccs3)n2Cc2ccccc2)c1C	20%	21µM*	5.8µM*	i	-28%	1%
CCCCn1c(SCC(=O)Nc2nnc(CC)s2)nc2ccccc2c1=O	0%	0%	?	i	3%	3%
COc1cccc(C2=CC(c3cccc(OC)c3OC(F)F)n3nnnc3N2)c1 (stereo not given)	?	?	i	i	-21%	-4%
COc1nc(-c2ccccc2)cc(-c2ccc3c(c2)OCO3)c1C#N	?	?	i	1.8µM*	-14%	?
CN(C)Cc1csc(NC(=O)Nc2ccccc2Cc2ccccc2)n1	.	.	i	i	?	15µM*
OCC1OC([S-])[C@H](O)C(O)C1O.[Au+] (stereo not given in full)	-2%	30µM*	.	.	.	.
CC(C)c1ccccc1NC(=O)Nc1nc(C(N)Cc2ccc(C(F)(F)F)cc2)cs1 (stereo not given)	.	.	?	?	?	5.8µM*
Cc1ccc(NC(=O)c2cc(=O)c3ccccc3o2)cc1S(=O)(=O)N1CCOCC1	-15%	1%	16µM*	i	-6%	-17%
CC(C)CC(=O)Nc1nnc(SCC(=O)NCc2ccc3c(c2)OCO3)s1	-4%	0%	i	i	-19%	0%
CN1C(=O)Nc2cccc3cccc1c23	-10%	8%	0.46µM*	1µM*	-8%	-17%
CSc1nc2ccc(NS(=O)(=O)c3cccc(Cl)c3Cl)cc2s1	2%	?	i	i	0%	7%
CCc1cc(-c2nc(N)ncc2-c2ccc(Br)cc2)c(O)cc1OC	7%	18µM*	i	i	-16%	0%
CCOc1ccc(CNC(=O)c2cccc(NC(=O)N3CCSc4ncccc43)c2)cc1	.	.	i	i	.	.
CCN1CCN(C(=O)c2cnn3c(C(F)F)cc(-c4ccc(C)cc4)nc23)CC1	0%	6%	i	i	-1%	5%
COc1cccc(/C=c2/[nH]c(=O)/c(=C\c3cccc(OC)c3OC)[nH]c2=O)c1OC	.	.	i	i	.	.
C#C[C@]1(O)CC[C@H]2[C@@H]3CCC4=C(CCC(=O)C4)[C@H]3CC[C@@]21C	6%	-2%	15µM*	?	0%	-21%
CCN(CC)S(=O)(=O)c1cc(NC(=O)CCCOc2ccc(C(C)=O)cc2)ccc1C	-2%	16%	2.9µM*	?	-16%	-8%
O=C(NC1CCCC1)C(c1ccncc1)N(CCCN1CCOCC1)C(=O)c1ccc(-c2ccccc2)[nH]1 (stereo not given)	-4%	-2%	i	i	-11%	-13%
CC1(C)NC(=O)N(CCOCCOc2cccc(Oc3ccccc3)c2)C1=O	-4%	-5%	i	i	-18%	-16%
COc1cccc(NC(=O)CSc2nc3c(sc4ccccc43)c(=O)n2CCN(C)C)c1	-11%	-2%	i	i	-10%	2%
COCCCNC(=O)CSc1c2c(nc3ccc(Cl)cc13)CCCC2	0%	23µM*	i	i	?	?
SMILES	SW480 rerep	MCF10A rereplic	KB-V1 cytotox	KB-3-1 tox	HT1080 IDH1KD tx	HT1080NT lethal
COc1ccc2c(c1)c1c(c(=O)n(CCc3ccccc3)c(=O)n1Cc1ccc(Cl)cc1)n2C	.	.	i	i	.	.
CCCN(CCC)CCCNc1ccc(C(=O)Nc2cccc(OC)c2)cc1[N+](=O)[O-]	?	13%	i	i	21µM*	?
CCN1CCN(c2ccc(NC(=O)c3cc4ccccc4cc3OC)cc2C)CC1	?	?	?	15µM*	?	?
O=C(Nc1cccnc1)c1cc(-c2ccccc2)on1	8%	13%	i	i	-16%	-3%
O=C1CC(c2ccccc2)CC(O)=C1C=NCc1ccccc1Cl (stereo not given)	-1%	?	?	?	?	5.6µM*
Cc1ccc(-n2ncc(C(=O)NCCCN3CCN(C)CC3)c2C2CCN(C(=O)OC(C)(C)C)CC2)cc1	.	.	i	i	.	.
Cc1ccc2nc(N(CCCN(C)C)C(=O)CCc3ccccc3)sc2c1	?	12%	i	i	16µM*	15µM*
CCN1C(=O)/C(=C/c2cccs2)SC1=Nc1ccc(OC)cc1	-2%	2%	i	i	12%	10%
CNc1nc(Cl)nc2c1ncn2-c1ccccc1	9%	3%	6.5µM*	15µM*	-9%	-12%
CCOc1ccccc1NC(=O)CN1CCCCCC1	-7%	0%	i	i	4%	2%
CCCCNc1oc(-c2cccs2)nc1S(=O)(=O)c1ccccc1	?	?	15µM*	?	?	5%
Cc1cc(Br)ccc1OCC(=O)N(Cc1nc(-c2ccccc2)no1)C(C)C	?	18µM*	i	?	-22%	-1%[9.24 µM]
C/C(=N\NC(N)=O)c1ccc(Cl)cc1	?	-10%	12µM*	?	0%	-2%
COc1ccc(OC(C)C(=O)N(C)Cc2nc(-c3ccc(C)cc3)no2)cc1 (stereo not given)	2%	11%	?	i	-18%	-17%
CCCNC(=O)c1cc2c(c(-c3cccc(-c4ccccc4F)c3)n1)[C@@H](CCO)N(C(=O)CC1CC1)C2	.	.	23µM*	?	?	?
Cc1nc(C(F)(F)F)c(C(=O)NC(=O)Nc2ccc(OC(F)(F)F)cc2)s1	-17%	4%	16µM*	i	-3%	-1%
COc1ccc(-c2noc(C3CCCN(C(=O)c4ccccc4OC)C3)n2)cc1OC (stereo not given)	13%	-16%	i	i	-23%	-3%
COc1ccc(C=C2SC(=S)NC2=O)c(OC)c1OC	10%	27%	15µM*	?	?	-7%
COc1ccc(-c2csc(NC(C)c3nc4cc(Cl)c(N5CCCCC5)cc4n3CCOCCO)n2)cc1 (stereo not given)	14%	19%	?	?	?	?
O=C1[O][Bi][O]c2ccccc21	-4%	1%	.	.	.	.
COc1ccc(NC(=O)c2oc3ccccc3c2NC(=O)C2CC2)cc1	1%	1%	10µM*	i	-24%	6%
Cc1ccc2nc(N(CCN(C)C)C(=O)/C=C/c3cccs3)sc2c1	?	26µM*	i	i	?	-29%
